Common to all, as to assay: NCI-60 one-dose screen, 48 h (100 = growth as untreated, 0 = no growth, -100 = all killed)
Holding throughout (settings): 10 µM unless noted

For assay [1], the system named is SK-MEL-2 melanoma.
For assay [2], the system named is EKVX NSCLC.
Assay [3] concerns SN12C renal.
In assay [4] the test system is UO-31 renal.
Assay [5] deals with TK-10 renal.
The subject of assay [6] is ACHN renal.
The test system of assay [7] is CAKI-1 renal.
Assay [8] concerns A498 renal.
Assay [9] relates to CCRF-CEM leukemia.
In assay [10] the test system is MOLT-4 leukemia.
Assay [11] relates to SR leukemia.
Assay [12] has as its system RPMI-8226 leukemia.
Assay [13] relates to OVCAR-8 ovarian.
The test system of assay [14] is OVCAR-5 ovarian.
In assay [15] the test system is OVCAR-4 ovarian.
Assay [16] deals with SK-OV-3 ovarian.
For assay [17], the system named is IGROV1 ovarian.
Assay [18] deals with OVCAR-3 ovarian.
The subject of assay [19] is HS 578T breast.
The subject of assay [20] is NCI/ADR-RES ovarian.

About 83,000 compounds went through this panel and 20% of them were active in at least one assay; those are over-represented in the sample as a whole.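 Cell lines were cultured in 96-well plates, exposed to a single compound concentration, and assessed for percent growth 48 hours later.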 Values without a mark were called inactive. Activity calls are given as the source filed them. Rule for the calls: active = growth percent below 10; inactive = the rest.

Take `CCCCCN(CCCCC)CC(O)c1c(Cl)ccc2ccccc12` (stereo not given): the growth in assay [1] is 93.4%; in assay [2], 62.5%; in assay [3], 70.2%; in [4], 37.2%; in [5], 98.1%; in assay [6], 54.7%. The growth in [7] was 60%; in assay [8] it was 68.3%; in assay [9], 67.2%; in assay [10], 54%; in assay [11] it was 32.9%; in assay [12] it was 66.2%. Besides, the growth is 87.5% in assay [13]; 65.8% in assay [14]; 79.5% in assay [15]; 93.6% in assay [16]; 63% in [17]; 90.7% in assay [18]. In addition, the growth in [19] was 80%; in [20], 77.8%.
With `CCCCC#Cc1c(I)n(C2OC(CO[Si](C)(C)C(C)(C)C)C3OC(C)(C)OC32)c(=O)[nH]c1=O` (stereo not given), the growth in assay [1] was 55.6%; in [2], 92.2%; in [3], 85.1%; in [4] it was 56.1%; in assay [5], 68.9%; in [6] it was 72.5%. For the same molecule, the growth in assay [7] was 74.4%; in assay [8] it was 99.1%; in assay [9] it was 8.63% (active); in assay [10] it was 4.72% (active); in [11], -5.46% (active); in assay [12], -46.9% (active). For the same molecule, the growth was 85.7% in [13]; 82.5% in assay [14]; 70.3% in [15]; 98.8% in assay [16]; 83.8% in [17]; 42.7% in [18]. The growth in [19] was 100%; in assay [20], 84.5%.
Take `COc1nc2ccccc2cc1/C=C1/C=C(c2ccccc2)NC1=O`: the growth in assay [1] was 19%; in [2] it was 52.5%; in [3] it was 40.6%; in assay [4] it was 41.2%; in [5] it was 87.5%; in assay [6] it was 40.9%. The growth in assay [7] is 31.9%; in [8], 35.9%; in assay [9], 41.1%; in assay [10], 21.5%; in assay [11] it was 20%; in [12], 53.7%. For the same molecule, the growth in assay [13] is 44.8%; in assay [14], 85.4%; in assay [15] it was 65%; in assay [16] it was 50.3%; in [17] it was 39%; in assay [18], 17.2%. In addition, the growth was 25.8% in assay [19] and 32.8% in assay [20].
Turning to `CCCS(=O)(=O)Nc1cccc(Nc2ncnc3cc(NC(=O)CCl)ccc23)c1Cl`, the growth in assay [1] is -32.1% (active); in assay [2] it was -14.9% (active); in [3], -76% (active); in assay [4], -95% (active); in [5], -36.4% (active); in [6] it was -94.4% (active). The growth in [7] is -74.6% (active); in assay [8], 9.01% (active); in assay [9], 3.74% (active); in assay [10], 4.33% (active); in assay [11], 2.37% (active); in [12] it was -32.1% (active). Also, the growth in assay [13] was 0.271% (active); in [14], -65% (active); in assay [15] it was -38.3% (active); in [16], -4.59% (active); in assay [17], -52.6% (active); in [18] it was -85.3% (active). Besides, the growth in [19] is 10.5%; in [20], 49.9%.
Consider `CC(=O)OCC(=O)O[C@@H]1C[C@]2(C(C)C)O[C@@]1(C)[C@@H]1CC[C@@H](C)[C@H]1[C@@H]2OC(=O)/C=C/c1ccccc1`, for which the growth in assay [1] is 90.9%; in [2], 68.9%; in assay [3], 20.3%; in assay [4], -83.3% (active); in assay [5], 81.1%; in assay [6] it was -4.65% (active). Further, the growth in assay [7] is -2.07% (active); in assay [8] it was -92.5% (active); in assay [9], 70.7%; in [10], 74.5%; in [11], 78.4%; in [12], 73.7%. Besides, the growth in assay [13] was 25%; in assay [14] it was 99.8%; in [15] it was 87.9%; in [16], 87.7%; in assay [17], 106%; in assay [18], 90.9%. Moreover, the growth was -18% (active) in assay [19] and 21.7% in [20].
Consider `CN(C)c1ccc(/C=N/NC(=O)CSc2nc3sc4c(c3c(=O)n2-c2ccccc2)CCCCC4)cc1`, for which the growth was 78.6% in [1]; 47% in assay [2]; 55.5% in assay [3]; 77.8% in assay [4]; 64.9% in assay [5]; 24.6% in assay [6]. The growth was 8.87% (active) in assay [7]; 34.8% in assay [8]; 70.9% in assay [9]; 71.8% in assay [10]; 22.7% in assay [11]; 76.8% in assay [12]. The growth in assay [13] was 20.6%; in assay [14] it was 50.7%; in assay [15], 19.7%; in assay [16] it was 67.1%; in assay [17] it was 36.5%; in assay [18], 12%. Besides, the growth is 23.9% in [19] and 59.1% in [20].
Turning to `CC1(C)CC[C@]2(CO)CC[C@]3(C)[C@H](CC[C@@H]4[C@@]5(C)CC[C@H](O)C(C)(C)[C@@H]5CC[C@]43C)[C@H]2[C@H]1O`, the growth in assay [1] was 104%; in assay [2], 106%; in assay [3], 65.6%; in assay [4], 114%; in assay [5] it was 58.7%; in assay [6], 77.2%. Further, the growth in assay [7] is 99.9%; in [8] it was 91.5%; in [9] it was 98.5%; in assay [10] it was 86.3%; in [11], 56.2%; in assay [12] it was 100%. In addition, the growth is 64.5% in assay [13]; 114% in [14]; 58.5% in assay [15]; 92.3% in assay [16]; 102% in assay [17]; 74.7% in assay [18]. In addition, the growth was 7.22% (active) in assay [19] and 80.8% in assay [20].

The record behind these values is PubChem BioAssay (NCI).
